Test results: PubChem BioAssay
A number with no mark means an inactive call. How the calls were made is not given here. Where a SMILES comes first, the peptide text is derived from it. The star is where a group is joined. Boc = CC(C)(C)OC(=O)*

molecular target: Pantothenate synthetase (Mycobacterium tuberculosis (strain ATCC 25618 / H37Rv)) (UniProt P9WIL5); experiment: Coupled enzyme confirmation of inhibitors against recombinant Mtb PanC (AID 375); conditions: coupled enzyme assay; at 10 µM, active compounds read high;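 further: 0% = full reaction with vehicle and 100% = no enzyme background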
Sequence (P9WIL5 whole entry, looked up): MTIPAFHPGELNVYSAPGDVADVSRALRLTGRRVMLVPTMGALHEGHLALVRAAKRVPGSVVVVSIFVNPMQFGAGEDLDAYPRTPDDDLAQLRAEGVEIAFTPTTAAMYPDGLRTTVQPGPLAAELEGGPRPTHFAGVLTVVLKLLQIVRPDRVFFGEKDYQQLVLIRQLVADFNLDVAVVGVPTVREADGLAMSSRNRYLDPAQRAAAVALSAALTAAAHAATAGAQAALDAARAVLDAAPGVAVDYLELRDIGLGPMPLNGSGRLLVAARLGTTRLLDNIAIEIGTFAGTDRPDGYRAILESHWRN

`CSCCC(NC(=O)c1ccco1)C(=O)OC(C)C(=O)NC(=O)NC1CCCCC1` (stereo not given) and `CCOC(=O)C1CCN(c2c(N(C)Cc3ccco3)c(=O)c2=O)CC1` are the same in inhibition: 0% for the first, 0% for the second.

`c1ccc(-n2ncc3c(NC4CCCCCC4)ncnc32)cc1` and `Cc1cc(C(=O)NCCCN2CCOCC2)n(-c2ccccc2)n1` are the same in inhibition: 0% for the first, 0% for the second.

`Cc1cc(C)cc(NC(=O)c2nnn(Cc3cc(C)ccc3C)c2N)c1` and `CCOC(=O)C1=C(Cn2cnc3ccccc32)NC(=O)NC1c1cc(C)ccc1C` (stereo not given) are the same in inhibition: 0% for the first, 0% for the second.

First: CN(C(=O)c1ccccn1)c1nnc(-c2cccnc2)s1
Second: CC1=C(C(=O)OC(C)C)C(c2ccccn2)n2ncnc2N1 (stereo not given)
The inhibition of the first is higher: 6% for the first, 0% for the second.

`CC1CCN(C(=S)c2ccccc2O)CC1` and `O=C(OC1CCc2ccccc2C1=O)c1ccccc1O` (stereo not given) are the same in inhibition: 0% for the first, 0% for the second.

Going from `N#CC1=C(N)N2C(=C(C#N)C13CCCCC3)SC1CCCCC12O` (stereo not given) to `C1CCc2nnc(-c3nnc4n3CCCCC4)n2CC1`, the inhibition rises from 0% to 10%.

`O=C(CN1C(=O)CCSc2ccccc21)Nc1ccc2c(c1)OCO2` and `Cc1cc(C)n(-c2ccc(C(=O)Nc3ccc4c(c3)OCCO4)cc2)n1` are the same in inhibition: 2% for the first, 2% for the second.

Going from `O=C(CN1C(=O)CSC1=O)N1CCc2ccccc2C1` to `Cc1cc(C(=O)N2CCN(C/C=C/c3ccccc3)CC2)no1`, the inhibition falls from 3% to 0%.

Going from `COCCn1cc(C(=O)NCCCN2CCC(C)CC2)c2c3ccccc3n(C)c2c1=O` to `COCCCNC(=O)C1CCN(C(=O)Nc2ccc(Cl)cc2)CC1`, the inhibition falls from 2% to 0%.

Going from `COC(=O)c1c(N)nc(C)n1-c1ccc(OC)cc1` to `CCOC(=O)CSc1nnc(CNC(=O)c2cccs2)n1-c1cc(OC)ccc1OC`, the inhibition rises from 0% to 1%.

First: COCCN1C(=O)C(=O)/C(=C(/O)c2cccc(OC)c2)C1c1ccncc1 (stereo not given)
Second: CCOC(=O)c1ccc(NC(=O)CSc2n[nH]c(-c3ccncc3)n2)cc1
The inhibition of the first is lower: 1% for the first, 5% for the second.

Compared with `CCN(c1ccccc1)S(=O)(=O)c1ccc(F)cc1C`, `Cc1cc(-c2ccccc2)c2c3c(cn2n1)c(=O)n(C)c(=O)n3C` is lower in inhibition: 1% for the first, 0% for the second.

`CCOC(=O)N1CCN(C(=O)CN(C2CCCCC2)S(=O)(=O)c2ccc(F)cc2)CC1` and `CSC1=NCCN1C(=O)c1ccc(S(=O)(=O)N2CCCC2)cc1` are the same in inhibition: 0% for the first, 0% for the second.

`O=C1CN(C(=O)COC(=O)c2ccccc2NC(=O)c2ccco2)c2ccccc2N1` and `N#Cc1ccccc1Cn1c(=O)n(Cc2ccc(C(=O)NCc3ccco3)cc2)c(=O)c2ccccc21` are the same in inhibition: 0% for the first, 0% for the second.

First: COc1ccccc1NC(=O)C1=C(C)Nc2ncnn2C1c1ccc(C)o1 (stereo not given)
Second: CCc1noc(C)c1C(=O)NCCc1ccc(OC)c(OC)c1
The inhibition of the first is higher: 10% for the first, 3% for the second.

`Cc1ccc(CS(=O)(=O)CCC(=O)NCC2CCCO2)cc1` (stereo not given) and `Cc1nc(NC2=NCN(CC3CCCO3)CN2)nc2ccccc12` (stereo not given) are the same in inhibition: 0% for the first, 0% for the second.

First: O=C(NCc1ccc(F)cc1)C1CCN(C(=O)NCc2ccccc2)CC1
Second: CN(C)S(=O)(=O)c1ccc(C(=O)N2CCC(c3nc4ccccc4o3)CC2)cc1
The inhibition of the first is lower: 0% for the first, 5% for the second.

First: CN1CCN(C(=O)C2(NC(=O)Nc3cccc(F)c3)CCCCC2)CC1
Second: CS(=O)(=O)NCCSCc1c(F)cccc1Cl
The inhibition of the first is lower: 0% for the first, 3% for the second.

`O=C(O)Cc1cc(I)c(Oc2ccc(O)c(I)c2)c(I)c1` and `CCCCc1cc(=O)oc2cc(OCC(=O)N(CC)CC)c(Cl)cc12` are the same in inhibition: 0% for the first, 0% for the second.

First: CCC(C)C(NC(=O)OC(C)(C)C)C(=O)NC(CC(C)C)C(N)=O (stereo not drawn) (Boc-Ile-Leu-NH2; configuration not given here)
Second: CCCCn1c(=O)[nH]c(=O)c2c1nc(COc1ccc(C#N)cc1)n2CCC
The inhibition of the first is lower: 0% for the first, 4% for the second.
